The list is not random: actives were taken first. Their share in the collection is about 15%.
DT40 TDP1 CPT: growth inhibition of DT40 Tdp1-/-;hTDP1 cells with camptothecin (screen for TDP1 inhibitors); chicken DT40 Tdp1-/-;hTDP1 cells + 20 nM CPT, ATP luminescence, 48 h; Potency, µM (titrated, usually from 46.2 µM), for the others: at the top dose activity change, negative = growth inhibition, hits mostly inhibitors; 12% of 420,000 active; AID 686979; also: nearly all actives have a fitted effect of over 55% in size
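Cell growth measured by CellTiter-Glo luminescence after a minimum 48 h, 37 C compound exposure with 20 nM CPT in Tdp1-knockout DT40 cells stably expressing hTDP1, seeded 400/well; qHTS titration format.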
DT40 TDP1 no CPT: qHTS for Inhibitors of human tyrosyl-DNA phosphodiesterase 1 (TDP1): qHTS in cells in absence of CPT; DT40 Tdp1-/- hTDP1 cells, no CPT, ATP luminescence, 48 h; Potency, µM (doses to about 46.2 µM), for the others: top-dose activity change, negative = growth inhibition, hits mostly inhibitors; 15% of 420,000 active; AID 686978, 2013; also: nearly all actives have a fitted effect of over 55% in size
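No-CPT arm: Tdp1-/-;hTDP1 DT40 cells (400/well) plus compounds, incubated ≥48 hr at 37 °C. Readout CellTiter-Glo luminescence.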
RORg inh: blocks mouse ROR gamma transcriptional activity | Drosophila S2 Gal4-RORgamma UAS-luciferase reporter, 20 h | Potency, µM (titrated, usually from 53.6 µM), for the others: top-dose activity change, negative = inhibition, hits mostly inhibitors | 5.4% of 310,000 active | AID 2551 | P51450; also: nearly all actives have a fitted effect of over 60% in size
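Luminescence from a UAS-regulated Photinus luciferase reporter in stably transfected Drosophila Schneider cells is measured; decreased signal marks ROR gamma inhibition. Fusion expression is induced by 700 uM copper sulfate for 20 hr.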
VP16 counter: inhibits Gal4-VP16 luciferase reporter, ROR gamma counter-screen | Drosophila S2 Gal4-VP16 UAS-luciferase, luminescence, 20 h | Potency, µM (doses to about 53.6 µM), for the others: top-dose activity, negative = inhibition, actives largely listed as inhibitors | 3.5% of 310,000 active;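 also: Gal4-VP16 expression switched on by copper sulfate through the metallothionein promoter; nearly all actives have a fitted effect of over 50% in size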
ALOX12 inh: ALOX12 (human) lipoxygenase inhibition. P18054. purified 12hLO, xylenol orange hydroperoxide absorbance. Potency, µM (top dose mostly 108 µM), for inactives: at the highest dose activity change, negative = inhibition, actives largely listed as inhibitors. 1.1% of 580,000 active
Target sequence (P18054 whole entry, looked up): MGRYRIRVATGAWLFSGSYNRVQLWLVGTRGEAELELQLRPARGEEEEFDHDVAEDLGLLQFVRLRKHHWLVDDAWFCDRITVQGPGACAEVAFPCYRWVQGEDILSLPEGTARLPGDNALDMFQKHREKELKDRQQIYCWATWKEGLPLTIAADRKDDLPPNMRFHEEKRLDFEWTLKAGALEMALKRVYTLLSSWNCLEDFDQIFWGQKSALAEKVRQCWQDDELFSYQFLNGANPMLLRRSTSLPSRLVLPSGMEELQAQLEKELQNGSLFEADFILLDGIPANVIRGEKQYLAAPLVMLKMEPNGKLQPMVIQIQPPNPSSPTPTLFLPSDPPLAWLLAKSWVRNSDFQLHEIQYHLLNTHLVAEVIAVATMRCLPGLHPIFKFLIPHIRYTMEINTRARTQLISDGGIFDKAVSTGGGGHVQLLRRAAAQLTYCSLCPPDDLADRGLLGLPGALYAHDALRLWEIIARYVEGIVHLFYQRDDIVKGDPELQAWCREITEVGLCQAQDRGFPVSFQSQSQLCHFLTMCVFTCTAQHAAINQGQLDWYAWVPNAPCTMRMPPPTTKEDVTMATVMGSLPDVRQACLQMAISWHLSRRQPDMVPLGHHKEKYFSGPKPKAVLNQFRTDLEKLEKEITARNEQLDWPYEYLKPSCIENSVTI
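Hydroperoxide product was detected by ferrous iron/xylenol orange as the 573 to 405 nm absorbance ratio. Arachidonic acid at 40 uM (final) was turned over for 30 min at room temperature by 150 nM human 12hLO, pH 7.0 Hepes buffer, after 15 min compound preincubation.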
ELG1 DNA repair: inhibitors of ELG1-dependent DNA repair in HEK293T cells; HEK293T ELG1-luciferase reporter, luminescence, 16 h; DNA damage induced by 5-fluorouridine; Potency, µM (titrated, usually from 46.1 µM), for the others: at the top dose activity change, negative = inhibition, usual class: inhibitors; 2.3% of 330,000 active; AID 504467; also: nearly all actives have a fitted effect of over 55% in size
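Step one: seed 2,000 cells per well. Step two: pin-transfer compound or DMSO alongside 5-fluorouridine. Step three: incubate 16 hr, 37 °C, 5% CO2. Step four: add ONE-Glo, wait 30 min, read luminescence.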
Numbers without * were called inactive; ? = inconclusive; / = not tested or not shown; [ ] = remark or other dose. Calls follow the shape of the dose curve; as a rule, active = well fitted curve in the direction sought with a large enough effect; inconclusive = small, poorly fitted or top-dose-only effect, or another doubt; inactive = no such curve, though single readings can be large; an effect the other way counts as inactive or inconclusive. % is scaled to controls: 0 for no effect and ±100 for the full control effect; potency is read from the fitted curve at half-maximal effect.

SMILES	DT40 TDP1 CPT	DT40 TDP1 no CPT	RORg inh	VP16 counter	ALOX12 inh	ELG1 DNA repair
CN1CCC(C(=O)N2Cc3ccccc3CC3(CCCCN3CC3CCNC3)C2)CC1 (configuration not stated)	/	/	/	/	-5%[6.33 µM]	/
COC(=O)C1SCC2C(=O)N(Cc3ccc(Cl)c(Cl)c3)CC(=O)N21 (configuration not stated)	23µM*	?	2%	-2%	-20%	-5%
Cc1ccc(S(=O)(=O)NCCC(=O)N2CCN(S(=O)(=O)c3ccccc3)CC2)cc1C	?	-30%	/	/	27%	12%
CN(C)c1nc(SCCOC(=O)c2ccccc2)nc(N(C)C)n1	-23%	0%	-3%	1%	-7%	6%
CCOC(=O)c1cccc(NC(=O)C2CCCN(c3nnc(C)c4c(C)n(-c5ccccc5)nc34)C2)c1 (configuration not stated)	13µM*	9.2µM*	/	/	-4%	/
CCCCCCCCCC=O	/	/	/	/	17%[176 µM]	/
Cc1ccc(CN2CCCN(CC(=O)N3CCCCC3C)S2(=O)=O)cc1 (configuration not stated)	/	/	/	/	-13%	/
CCC1(N2CCN(C(=O)c3ccc(Cl)s3)CC2)CCN(S(C)(=O)=O)C1 (configuration not stated)	/	/	/	/	9%	/
O=C(/C=C/c1ccc(Cl)c([N+](=O)[O-])c1)Nc1cccc(NC(=O)c2ccco2)c1	?	?	?	?	19%	?
Cc1ccc(NS(=O)(=O)c2c(C)nc3sc(C)c(C)n3c2=O)cc1F	12µM*	15µM*	/	/	?	/
COc1ccc(N2CCN(C(=O)c3ccc4c(c3)[nH]c(=S)n3c5ccccc5nc43)CC2)cc1	/	/	-26%	1%	10%	-16%
Cc1cccc(N2CC(C(=O)N(C)Cc3cnn(C)c3)CC2=O)c1C (configuration not stated)	/	/	/	/	56%	/
O=C(Nc1ccnn1Cc1ccc(Cl)cc1)c1cc(=O)c2ccccc2o1	/	/	/	/	-25%	/
CC1CCN(C(=S)c2ccc(N(C)C)cc2)CC1	-2%	-23%	13µM*	-26%	?	?
COc1ccc(C2=NCCn3nc4ccccc4c32)cc1	-16%	-15%	/	/	-15%	?
O=C(COc1ccc(Cl)cc1)Nc1cc2c3c(c1)CC(=O)N3CCC2	21µM*	21µM*	/	/	-9%	-10%
COc1cccc2c(=O)cc(C)n(CC(=O)Nc3ccccc3C)c12	?	15µM*	-28%	?	2%	?
Cc1noc(C)c1Cc1ccc(C(=O)N2CC(N(C)Cc3cccnc3)C2)o1	/	/	/	/	36%	/
O=C(Cc1ccccc1)Nc1nc(-c2ccc(F)c(F)c2)cs1	1.8µM*	?	11%	-5%	0%	-5%
CCn1cc(CNC(=O)c2cc(-c3cccc(C)c3)nc3ccccc23)cn1	/	/	/	/	-23%	/
COc1ccc(-c2cc(C(=O)NCC3CCCO3)c3ccccc3n2)cc1 (configuration not stated)	?	?	22%	8%	-11%	-6%
O=C(Cn1nc2c(cc1=O)CCCC2)NC1CCCc2c1[nH]c1ccccc21 (configuration not stated)	/	/	/	/	35µM*	/
NN/C(=C\[N+](=O)[O-])Nc1ccccc1	?	21µM*	?	-7%	-16%	?
O=C(/C=C/c1ccccc1Cl)Nc1ccc(-c2nnc3n2CCCCC3)cc1	15%	-8%	?	-16%	7%	18µM*
Cc1nc2nc(-c3cccs3)[nH]c2cc1Br	?	16µM*	/	/	112%	/
SMILES	DT40 TDP1 CPT	DT40 TDP1 no CPT	RORg inh	VP16 counter	ALOX12 inh	ELG1 DNA repair
C=CCn1c(=O)[nH]c2cc(C(=O)N3CCN(c4cccc(Cl)c4)CC3)ccc2c1=O	9.2µM*	7.3µM*	-12%	?	?	?
O=C(COc1ccc(Cl)cc1)Nc1c(NC2CCCCC2)c2ccccc2oc1=O	/	/	/	/	7%	/
Cc1cccc(N2CCN(C(=O)CCc3conc3-c3ccccc3)CC2)c1C	/	/	/	/	14%	/
CS/C(N)=N/N=C/c1c(O)ccc2ccccc12	?	3.7µM*	0.89µM*	7.1µM*	?	?
CC(C)Oc1ccc(S(=O)(=O)N2CCOCC2)cc1NC(=O)Cc1ccsc1	21µM*	?	/	/	3%	?
CSc1ccc(-c2nc3cccc(C)n3c2Nc2ccc(Cl)cc2)cc1	9.2µM*	7.3µM*	/	/	-37%	/
Cc1cc(C)nc(Nc2nc(=O)c3ccccc3s2)n1	?	21µM*	?	?	?	?
COc1ccccc1CNS(=O)(=O)c1ccc2[nH]c3c(c2c1)CCCCC3	10µM*	7.3µM*	/	/	10%	/
Cc1cnc(NC(=O)C(C)N2CCN(C)CC2)s1 (configuration not stated)	-8%	-6%	-8%	-7%	2.5µM*	-4%
O=C1[C@@H]2C[C@@H](O)CN2C2(CN(C3CCCCC3)C2)C(=O)N1Cc1ccccc1Cl	/	/	/	/	66%[176 µM]	/
COc1ccc(CN(C(=O)c2oc3ccc(F)cc3c2C)C2CCS(=O)(=O)C2)cc1 (configuration not stated)	?	?	0%	3%	22%	?
CN(C)c1ccc(C(=O)NCC(c2cccs2)N2CCOCC2)cc1 (configuration not stated)	-5%	-19%	/	/	-6%	-1%
O=C(CN1CCOCC1)N/N=C/c1ccc(C(=O)O)cc1	-5%	19%	9%	-7%	3%	?
C[C@H](c1ccccc1)N1C[C@H](COCc2ccccc2)Oc2cc(N3CC[C@H](O)C3)ccc2S1(=O)=O	?	?	/	/	-25%	/
O=C(N/N=C/c1ccc([N+](=O)[O-])o1)c1sc2ccccc2c1Cl	23µM*	26µM*	2.5µM*	3.2µM*	-24%	?
CC(C)(C)OC(=O)CC[C@@H](C(=O)N1CCN(C(=O)OC(C)(C)C)CC1)n1cc(C(CO)NC(=O)OC(C)(C)C)nn1 (some centres not stated)	-37%	2%	-11%	-6%	0%	-10%
COc1ccc(C[C@H](NC(=O)[C@@H]2C[C@H](NC(=O)Nc3cccc(OC)c3)CN2C(=O)c2cccn2C)C(N)=O)cc1	/	/	/	/	-2%	/
O=C(NC12CC3CC(CC(C3)C1)C2)c1ccc(-c2ccc(Br)cc2)o1	23µM*	16µM*	5%	?	-21%	?
COc1ccc(N2C(=O)N3[C@H](c4cccc(C)c4)[C@@H]4C(=O)N(Cc5ccccc5)C(=O)[C@@H]4[C@]3(Cc3ccccc3)C2=O)cc1	12µM*	13µM*	-12%	1%	-8%	-2%
CC1(C)C(=O)Nc2ccccc2N1C(=O)CSc1nc(-c2ccccc2)cs1	?	15µM*	18%	-10%	?	?

Screening data: PubChem, National Center for Advancing Translational Sciences (NCATS)
